Source: PubChem BioAssay (EPA / NIEHS)
The source made the active and inactive calls. Rule for the calls: active = hit-call score of the fitted dose curve at least 0.9, where 1 is the maximum; inactive = score below 0.9.

Legend:
[1] = ATG_E_Box_CIS: Attagene CIS-FACTORIAL HepG2 Assay for human Enhancer Box (E-box) (AID 2282936); conditions: HepG2 E-box cis-reporter transcription, actives raise or lower the signal
In short: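 DMSO served as negative control and baseline for bidirectional fitting. Human hepatoma HepG2 cells, transiently transfected with cis-reporter constructs, were dosed 24 h; reporter mRNA read by RT-PCR and capillary electrophoresis.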

[2] = ATG_M_61_CIS: Attagene CIS-FACTORIAL HepG2 Assay for M61 Transcription Factor (Internal Marker) (AID 2282937); conditions: HepG2 Attagene CIS-FACTORIAL M61 internal marker reporter; actives raise or lower the signal
In short: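 Multiplexed reporter mRNA assay, HepG2 human hepatoma cells, 24 h treatment. Signal: FAM-labelled, HpaI-digested RT-PCR fragments by CE. Fit: bidirectional, baseline DMSO.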

[3] = ATG_EGR_CIS: Attagene CIS-FACTORIAL HepG2 Assay for human Early Growth Response 1 (EGR1) (AID 2282938); conditions: HepG2 Attagene CIS-FACTORIAL EGR reporter mRNA; actives raise or lower the signal
In short: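 Multiplexed cis-reporter system in human hepatoma HepG2 cells, transiently transfected. Cells are dosed for 24 h; reporter transcripts are amplified, fluorescently tagged and sized by capillary electrophoresis, with DMSO as negative control.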

[4] = ATG_M_19_CIS: Attagene CIS-FACTORIAL HepG2 Assay for M19 Transcription Factor (Internal Marker) (AID 2282939); conditions: HepG2 Attagene CIS-FACTORIAL M19 internal marker reporter; actives raise or lower the signal
In short: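 In this multiplexed cell assay, transiently transfected HepG2 reporter units report endogenous transcription-factor activity; after 24 hours of treatment, labelled reporter cDNA fragments are quantified by capillary electrophoresis and fitted bidirectionally against DMSO.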

[5] = ATG_Ets_CIS: Attagene CIS-FACTORIAL HepG2 Assay for human Erythroblast Transformation Specific (ETS) (AID 2282941); conditions: HepG2 ETS cis-reporter transcription, actives raise or lower the signal
In short: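 HepG2 cells transiently transfected with cis-promoter reporter transcription units were dosed for 24 h; reporter mRNA was measured by RT-PCR, 6-FAM primer extension, HpaI digestion and capillary electrophoresis, with bidirectional fitting against DMSO baseline.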

[6] = target: Hepatocyte nuclear factor 3-beta (Homo sapiens) (UniProt Q9Y261); test: ATG_FoxA2_CIS: Attagene CIS-FACTORIAL HepG2 Assay for human Forkhead box A2 (FOXA2) (AID 2282942); conditions: HepG2 cis-reporter transcription factor activity, 24 h; actives raise or lower the signal
Hepatocyte nuclear factor 3-beta (Homo sapiens), sequence (Q9Y261 whole entry, looked up): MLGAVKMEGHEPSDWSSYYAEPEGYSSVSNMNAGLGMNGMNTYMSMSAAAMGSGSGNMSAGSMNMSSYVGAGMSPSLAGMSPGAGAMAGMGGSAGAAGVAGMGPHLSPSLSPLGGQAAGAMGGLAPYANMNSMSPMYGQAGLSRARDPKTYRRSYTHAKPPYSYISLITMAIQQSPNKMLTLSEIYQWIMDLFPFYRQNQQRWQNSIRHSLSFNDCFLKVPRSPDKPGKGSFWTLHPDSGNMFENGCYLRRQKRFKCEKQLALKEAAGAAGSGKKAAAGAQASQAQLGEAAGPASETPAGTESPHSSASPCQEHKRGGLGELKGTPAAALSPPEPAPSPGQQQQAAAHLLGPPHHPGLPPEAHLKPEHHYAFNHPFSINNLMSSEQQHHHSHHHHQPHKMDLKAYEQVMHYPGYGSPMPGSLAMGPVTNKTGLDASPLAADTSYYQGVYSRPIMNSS
In short: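 Multiplexed cis-element reporter assay in transiently transfected HepG2. Twenty-four hours post-dosing, RNA was reverse-transcribed, amplified, FAM-labelled, HpaI-digested and separated by CE. Activity gain or loss relative to DMSO.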

[7] = ATG_FoxO_CIS: Attagene CIS-FACTORIAL HepG2 Assay for human Forkhead box O (FoxO) (AID 2282943); conditions: HepG2 Attagene cis-reporter, FoxO element, mRNA; actives raise or lower the signal
In short: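 Human hepatoma HepG2 cells carry transiently introduced reporter transcription units controlled by cis promoter elements. Chemical treatment lasted 24 h, and mRNA signal was compared with DMSO.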

[8] = ATG_GATA_CIS: Attagene CIS-FACTORIAL HepG2 Assay for human GATA Binding Protein (AID 2282944); conditions: HepG2 GATA cis-element reporter, Attagene multiplex mRNA; actives raise or lower the signal
In short: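 Measures endogenous transcription factor-driven reporter mRNA in HepG2 cells transiently carrying cis-regulated constructs. 24 h dosing; RNA via oligo(dT) reverse transcription, PCR, HpaI digestion, capillary electrophoresis; fitted relative to DMSO.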

[9] = ATG_ERE_CIS: Attagene CIS-FACTORIAL HepG2 Assay for Estrogen Response Element (ERE) (AID 2282940); conditions: HepG2 ERE cis-reporter, Attagene RNA transcript; actives raise or lower the signal
In short: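 Measuring endogenous transcription factor output, the assay doses transfected HepG2 cells for 24 hours and quantifies reporter transcripts by fluorescent RT-PCR and capillary electrophoresis, with DMSO as baseline.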

[10] = ATG_GLI_CIS: Attagene CIS-FACTORIAL HepG2 Assay for human Zinc Finger Protein GLI1 (AID 2282945); conditions: HepG2, Attagene cis-factorial reporter mRNA, GLI element; actives raise or lower the signal
In short: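 Bidirectional curve fits relative to DMSO, using reporter mRNA levels from RT-PCR plus capillary electrophoresis. Cells were HepG2 transiently carrying cis-regulated reporter constructs, harvested 24 h after dosing.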

Measured: AC50

COC(C(=O)O)c1ccccc1 (stereo not given)
not listed: [9] | [10]
inactive: all other assays above

COc1cc(C(C)(C)C)c(O)c(C(C)(C)C)c1
not listed: [9] | [10]
inactive: all other assays above

CNC(=O)Oc1ccc2c(c1)[C@]1(C)CCN(C)[C@@H]1N2C
not listed: [5] | [10]
inactive: all other assays above

COCCOCCOCCOCCOCCO
not listed: [9]
inactive: all other assays above

CC(=O)Nc1ccc(CC(=O)O)cc1
not listed: [5]
inactive: all other assays above

CC(C)(C)NC(N)=O
not listed: [5]
inactive: all other assays above

CC(C)c1ccc(C(C)C)cc1
active: [9] 155 µM
not listed: [5]
inactive: all other assays above

Nc1ccc(F)c([N+](=O)[O-])c1
not listed: [6]
inactive: all other assays above

CC(C)[C@H]1CC[C@@H](C)CC1=O
not listed: [9] | [10]
inactive: all other assays above

O=C1c2ccccc2C(=O)N1SC1CCCCC1
inactive: [1] | [2] | [6] | [10]
active: [3] 65.6 µM | [4] 186 µM | [9] 66.4 µM | [5] 159 µM | [7] 172 µM

CCCCOCCOCCOCCOCCO
not listed: [9] | [10]
inactive: all other assays above

O=C(COc1ccc(Cl)cc1)N1CCN(Cc2ccc3c(c2)OCO3)CC1
active: [3] 32.1 µM
not listed: [5]
inactive: all other assays above

O=C(OCc1ccccc1)C(=O)OCc1ccccc1
not listed: [6] | [10]
inactive: all other assays above

O=C1O[C@@H]2[C@@H](O)[C@H](O)O[C@@H]2[C@H]1O
not listed: [6]
inactive: all other assays above

COC(C)CCO (stereo not given)
not listed: [8] | [9] | [10]
inactive: all other assays above

O=C(O)Cc1cccc2ccccc12
not listed: [9] | [10]
inactive: all other assays above

Cc1ccc2sc3cccc(C)c3c2c1
not listed: [6]
inactive: all other assays above

OC1C(O)C(O)C(O)C(O)C1O (stereo not given)
not listed: [5]
inactive: all other assays above

C=C(C)C(=O)O
not listed: [5]
inactive: all other assays above

CC1=CCC(O)(C(C)C)CC1 (stereo not given)
not listed: [8]
inactive: all other assays above

CN1Cc2c(N)cccc2C(c2ccccc2)C1 (stereo not given)
not listed: [8] | [9] | [10]
inactive: all other assays above

C=CC[N+](C)(C)CC=C
not listed: [9] | [10]
inactive: all other assays above

NC(N)=NC(=O)c1nc(Cl)c(N)nc1N
not listed: [5]
inactive: all other assays above

CCC(=O)OCc1ccccc1
not listed: [9] | [10]
inactive: all other assays above

c1ccc2c(c1)c1cccc3ccc4cccc2c4c31
not listed: [5]
inactive: all other assays above

C=C(C)C(=O)Nc1ccc(Cl)c(Cl)c1
active: [3] 27.2 µM
not listed: [5]
inactive: all other assays above

ClCCCl
not listed: [5]
inactive: all other assays above

Clc1nc(C(Cl)(Cl)Cl)c(Cl)c(Cl)c1Cl
active: [5] 54.2 µM | [8] 58.8 µM | [10] 55.8 µM
not listed: [6]
inactive: all other assays above

CCCC(=O)C(C)=O
not listed: [5]
inactive: all other assays above

CC[Si](OC(C)=O)(OC(C)=O)OC(C)=O
not listed: [8]
inactive: all other assays above

CC(=O)OCC=Cc1ccccc1
not listed: [9]
inactive: all other assays above

Fc1c(F)c(F)c(Br)c(F)c1F
not listed: [9]
inactive: all other assays above

C=C(C)C(=O)NCCCN(C)C
not listed: [9]
inactive: all other assays above

CCC(=O)OCCC(C)CCC=C(C)C (stereo not given)
not listed: [9]
inactive: all other assays above

CNC[C@H](O)c1cccc(O)c1
not listed: [9]
inactive: all other assays above

CC(C)(CO)[N+](=O)[O-]
not listed: [9]
inactive: all other assays above

COC(=O)OC
not listed: [9]
inactive: all other assays above

C[C@H]1C[C@@H]2[C@H]([C@@H](O)C[C@@]3(C)[C@H]2CC[C@]3(O)C(=O)CO)[C@@]2(C)C=CC(=O)C=C12
not listed: [9]
inactive: all other assays above

CNCCO
not listed: [9]
inactive: all other assays above

NC(=O)NC1NC(=O)NC1=O (stereo not given)
not listed: [9]
inactive: all other assays above

CCCOCC(C)O (stereo not given)
not listed: [9]
inactive: all other assays above

CC(C)=CCC/C(C)=C/COC=O
not listed: [9]
inactive: all other assays above

O=[N+]([O-])c1cc(C(F)(F)F)ccc1Cl
not listed: [9]
inactive: all other assays above

CC(=O)C(C)=O
not listed: [9]
inactive: all other assays above

C=CCOc1nc(OCC=C)nc(OCC=C)n1
not listed: [9]
inactive: all other assays above

CC(CCO)CCc1ccccc1 (stereo not given)
not listed: [9]
inactive: all other assays above

CC(C)=CCC[C@H](C)CC=O
not listed: [9]
inactive: all other assays above

Nc1ccc(S(=O)(=O)O)c(N)c1
not listed: [8] | [9]
inactive: all other assays above

CCCCNC(=O)NS(=O)(=O)c1ccc(C)cc1
not listed: [9]
inactive: all other assays above

O=S(=O)(O)c1cccc2c(S(=O)(=O)O)cccc12
not listed: [9]
inactive: all other assays above

O=C(O)c1snc(Cl)c1Cl
active: [3] 164 µM | [7] 130 µM
not listed: [9]
inactive: all other assays above

Cc1ncc([N+](=O)[O-])n1C
not listed: [9]
inactive: all other assays above

CC(C=O)Cc1ccc(C(C)C)cc1 (stereo not given)
not listed: [9]
inactive: all other assays above

O=c1[nH]c(=O)n([C@H]2CCCO2)cc1F
not listed: [9]
inactive: all other assays above

C=O
not listed: [9]
inactive: all other assays above

COc1cc(C=O)ccc1OC(=O)C(C)C
not listed: [9]
inactive: all other assays above

N#Cc1ccccc1
not listed: [9]
inactive: all other assays above

CC(C)=CCCC(C)=CCCC(C)=CCO
not listed: [9]
inactive: all other assays above

O=C(O)CCCCCCCC(=O)O
not listed: [9]
inactive: all other assays above

C=C[C@@H](C)CCC=C(C)C
not listed: [9]
inactive: all other assays above

c1ccc2[nH]ccc2c1
not listed: [9]
inactive: all other assays above

CCC(C)CCCC(C)(C)O (stereo not given)
not listed: [9]
inactive: all other assays above

Sc1nc(S)nc(S)n1
not listed: [9]
inactive: all other assays above

COc1cc(C)cc(O)c1
not listed: [9]
inactive: all other assays above

CO[Si](CCCn1c(=O)n(CCC[Si](OC)(OC)OC)c(=O)n(CCC[Si](OC)(OC)OC)c1=O)(OC)OC
not listed: [9]
inactive: all other assays above

Nc1cc([N+](=O)[O-])ccc1O
not listed: [9]
inactive: all other assays above

CCn1c2ccccc2c2cc(N)ccc21
not listed: [9]
inactive: all other assays above

CC1(C)OC[C@@H]2O[C@@]3(C(=O)O)OC(C)(C)O[C@H]3[C@@H]2O1
not listed: [9]
inactive: all other assays above

CCCCOCCOCCSC#N
not listed: [6] | [8] | [9]
inactive: all other assays above

Cc1ccc(C=O)s1
not listed: [6] | [9]
inactive: all other assays above

O=C(O)c1ccc([N+](=O)[O-])cc1
not listed: [8] | [9]
inactive: all other assays above

CC(C)(COC(=O)c1ccccc1)COC(=O)c1ccccc1
not listed: [5] | [9]
inactive: all other assays above

O=C1C(c2[nH]c3ccc(S(=O)(=O)O)cc3c2O)=Nc2ccc(S(=O)(=O)O)cc21
not listed: [6] | [9]
inactive: all other assays above

CCCC1CCC(=O)O1 (stereo not given)
not listed: [8] | [9]
inactive: all other assays above
